“And” between values parts separate entries of the source, which are not always exact repeats. Identical values can stand only once. Inconclusive results are not listed. Some structures have more than one record in an assay (separate samples or runs), and their calls can disagree. The source made the active and inactive calls. The call rests on the fitted dose curve; in most records, active means well fitted cell-killing curve with a large enough effect in the repeat runs; inconclusive means weak or mixed curves, or effect the other way; inactive means no such curve, though single readings can be large or run the other way.
Experiment: qHTS assay for identifying genotoxic compounds that show differential cytotoxicity against isogenic chicken DT40 cell lines with known DNA damage response pathways - Rev3 mutant cell line (AID 743014); further: nearly all actives have a fitted effect of over 55% in size
Settings: chicken DT40 Rev3-/- viability, CellTiter-Glo, 40 h; series mostly up to 68.4 µM; activity, negative = cytotoxicity: at the top concentration
Description: National Center for Advancing Translational Sciences [NCATS]
NIH Chemical Genomics Center [NCGC]
U.S. Environmental Protection Agency [EPA]
National Institutes of Environmental Health Sciences [NIEHS]
National Toxicology Program [NTP]
U.S. Food and Drug Administration [FDA]
DNA repair pathways play a critical role in cellular homeostasis by repairing DNA damage induced by endogenous processes and xenobiotics. Isogenic chicken DT40 cell lines deficient in different DNA repair pathways can be used to identify genotoxic compounds and aid in characterizing the nature of the DNA damage induced. Two DNA repair-deficient cell lines with disrupted genes, Rad54/Ku70 or Rev3, were used to screen the Tox21 10K compound library. Possible genotoxicity was based on the presence of a significant increase in cytotoxicity in one or more of the DNA repair-deficient cell lines compared to that observed in the parental DNA repair-proficient cell line. CellTiter Glo viability assay (Promega, Madison, WI) was used to measure cell viability in these cells after compound treatment. This assay includes the data from the Rev3 mutant cell line.
Tox21 Assay Protocol Summary:
300 DT40 mutant cells in 5 uL/well were dispensed into white, solid-bottom 1536-well plates using a Multidrop Combi (ThermoFisher Scientific, Waltham, MA) dispenser. After the assay plates were incubated at 37 C/5% CO2 for approximately 0.5 hour, 23 nL of compounds dissolved in DMSO, positive controls or DMSO only was transferred into the assay plate by a pintool work station (Kalypsys, San Diego, CA). The assay plates were incubated at 37 C/5% CO2 for 40 hours. After 5 uL per well of CellTiter-Glo reagent was added into each well of the assay plates, the plates were incubated for 30 min at room temperature and the luminescence intensity of the plates was measured using a ViewLux (PerkinElmer, Shelton, CT) plate reader.
On the % scale 0 is the no-effect control and ±100 the full control effect; potency means the concentration at half of the fitted maximal effect.

Row | Structure (SMILES) | Potency | activity, negative = cytotoxicity
1 | CN(C)c1ccc(C(=C2C=CC(=[N+](C)C)C=C2)c2ccc(N(C)C)cc2)cc1 | 473 nM (active) and 483 nM (active) and 243 nM (active) | –
2 | Cc1cccc2cccnc12 | – | 3.74% (inactive)
3 | CNC(=O)c1ccccc1Sc1ccc2c(/C=C/c3ccccn3)n[nH]c2c1 | 2.37 µM (active) | –
4 | COc1cc2nc(N3CCN(C(=O)c4ccco4)CC3)nc(N)c2cc1OC | 13.3 µM (active) | –
5 | CCc1ccc(Br)cc1 | – | -4.4% [at 95 µM] (inactive)
6 | CCCCCCOC(=O)C(C)CC (stereo not given) | – | -21.2% (inactive)
7 | CN1CCC[C@@H]1CCO[C@](C)(c1ccccc1)c1ccc(Cl)cc1 | 10.6 µM (active) | –
8 | Cc1nc(-c2ccc(Cl)cc2)oc1COC(C)(C)C(=O)O | – | 6.29% (inactive)
9 | OC/C=C/CO | – | -8.77% (inactive)
10 | O=C(O)c1cc(N=Nc2ccc([N+](=O)[O-])cc2)ccc1O | – | -0.613% (inactive)
11 | C=CC(=O)OCCOC(=O)C=C | 7.7 µM (active) | –
12 | CN1CCCCC1CCN1c2ccccc2Sc2ccc(S(C)=O)cc21 (stereo not given) | 29.8 µM (active) | –
13 | CCCCOC(=O)CC | – | 1.21% (inactive)
14 | COC(=O)c1ccccc1C | – | 5.48% (inactive)
15 | C=Cc1cccc(C)c1 | – | -11.5% (inactive)
16 | O=C(O)c1cc(O)c2ccccc2c1O | 5.45 µM (active) | –
17 | CC(C)(C)CC(C)(C)c1ccc(Nc2ccc(C(C)(C)CC(C)(C)C)cc2)cc1 | – | 3.12% [at 8.53 µM] (inactive)
18 | CC1=Nc2ccccc2C1(C)C | – | 0.978% (inactive)
19 | O=C(O)c1ccc2cc(C(=O)O)ccc2c1 | – | -0.551% [at 95 µM] (inactive)
20 | CC[C@H](C)COC(=O)/C=C/c1ccc(N=Cc2ccc(OC)cc2)cc1 | 61 µM (active) | –

Row | Structure (SMILES) | Potency | activity, negative = cytotoxicity
21 | C#C[C@]1(O)CC[C@H]2[C@@H]3[C@H](C)CC4=C(CCC(=O)C4)[C@H]3CC[C@@]21C | 29.8 µM (active) | –
22 | CCCCCCCCCCC[C@@H](C[C@@H]1OC(=O)[C@H]1CCCCCC)OC(=O)[C@H](CC(C)C)NC=O | 0.376 µM (active) | –
23 | [Cu+] | 54.5 µM (active) | –
24 | O=C(O)Cc1ccccc1Nc1c(Cl)cccc1Cl | inactive and 61.1 µM (active) | –
25 | C/C=C/C=C/COC(=O)C(C)C | 13.7 µM (active) | –
26 | Cc1ccc(C(=O)O)cc1 | – | 2.77% [at 95 µM] (inactive)
27 | COC(=O)c1ccccc1OC | – | -15.7% (inactive)
28 | COc1cccc2c1C(=O)c1c(O)c3c(c(O)c1C2=O)C[C@@](O)(C(C)=O)C[C@@H]3O[C@H]1C[C@H](N)[C@H](O)[C@H](C)O1 | 37.6 nM (active) and 12.3 nM (active) | –
29 | O=C(O)c1cc(-c2ccc(F)cc2F)ccc1O | – | 0.0367% [at 31.4 µM] (inactive)
30 | CC(N=C(NC#N)Nc1ccncc1)C(C)(C)C (stereo not given) | – | 0.333% (inactive)
31 | CCCCCCCC/C=C\CCCCCCCCN | – | 10.6% (inactive)
32 | CCCCCCC1CCCC(=O)O1 (stereo not given) | – | -16.4% (inactive)
33 | Cc1cc(C(C)(C)C)c(O)c(C)c1Cn1c(=O)n(Cc2c(C)cc(C(C)(C)C)c(O)c2C)c(=O)n(Cc2c(C)cc(C(C)(C)C)c(O)c2C)c1=O | – | 0.755% (inactive)
34 | CCn1c2ccccc2c2cc([N+](=O)[O-])ccc21 | 27.3 µM (active) | –
35 | CC(C)(C)c1ccc(C(O)CCCN2CCC(C(O)(c3ccccc3)c3ccccc3)CC2)cc1 (stereo not given) | inactive and 9.44 µM (active) | –
36 | Cc1ccc(O)c(N)c1 | 54.5 µM (active) | –
37 | CN1CCN(Cc2cc(-c3ccc4[nH]c(=O)oc4c3)co2)[C@@H](c2ccc(F)cc2)C1 | 16.6 µM (active) | –
38 | C#C[C@]1(OC(C)=O)CC[C@H]2[C@@H]3CCC4=C[C@@H](OC(C)=O)CC[C@@H]4[C@H]3CC[C@@]21C | 10.6 µM (active) and 16.8 µM (active) | –
39 | CC(=O)CC(=O)Nc1ccc(S(=O)(=O)O)cc1 | – | -21.2% (inactive)
40 | Nc1ccc(C(=O)O)c(O)c1 | – | 0.0668% (inactive)
